Measurements published in PubChem BioAssay (NCI).
Several values for one entry are separate records, joined by “and”; a condition that tells them apart may be missing. Equal values may be shown once. The panel holds about 83,000 compounds, 20% with a hit somewhere; the sample as a whole holds those more often.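 A percent growth of 40 corresponds to 60% growth inhibition; 0 means no net growth; -100 means all cells died. Active threshold: below 10.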 Activity calls are given as the source filed them.

Experiments:
Test in all cases: NCI-60 one-dose screen, 48 h (100 = growth as untreated, 0 = no growth, -100 = all killed)
Conditions in all cases: 10 µM unless noted
T-47D breast = test system: T-47D breast
BT-549 breast = test system: BT-549 breast
MDA-MB-435 melanoma = test system: MDA-MB-435 melanoma
SW-620 colon = test system: SW-620 colon
MCF7 breast = test system: MCF7 breast
HCT-116 colon = test system: HCT-116 colon
HCC-2998 colon = test system: HCC-2998 colon
KM12 colon = test system: KM12 colon

SMILES | growth (T-47D breast) | growth (BT-549 breast) | growth (MDA-MB-435 melanoma) | growth (SW-620 colon) | growth (MCF7 breast) | growth (HCT-116 colon) | growth (HCC-2998 colon) | growth (KM12 colon)
Cc1ccc(C(=O)c2ccc(C)cc2)cc1 | 90.7% (inactive) and 94.9% (inactive) | 92% (inactive) | 103% (inactive) and 105% (inactive) | 104% (inactive) and 101% (inactive) | 99.9% (inactive) and 95.3% (inactive) | 92.5% (inactive) and 98% (inactive) | 87.5% (inactive) and 99.8% (inactive) | 102% (inactive) and 108% (inactive)
O=C1C(=O)c2ccccc2C(O)=C1CC=C(Cl)Cl | 80.8% (inactive) and 69% (inactive) | 63% (inactive) and 71.6% (inactive) | 43.8% (inactive) and 52.5% (inactive) | 50.1% (inactive) and 52.6% (inactive) | 37.9% (inactive) and 44.7% (inactive) | 27.9% (inactive) and 40% (inactive) | 61.8% (inactive) and 64.4% (inactive) | 48.1% (inactive) and 45.8% (inactive)
OC1CCCN(Cc2ccccc2)C1 (configuration not stated) | 94.9% (inactive) | 112% (inactive) | 107% (inactive) | 107% (inactive) | 102% (inactive) | 103% (inactive) | 116% (inactive) | 107% (inactive)
S=c1ccc2ccccc2[nH]1 | 90.1% (inactive) and 91.2% (inactive) | 100% (inactive) and 104% (inactive) | 110% (inactive) and 104% (inactive) | 106% (inactive) and 104% (inactive) | 99.5% (inactive) and 103% (inactive) | 95.9% (inactive) and 102% (inactive) | 111% (inactive) and 107% (inactive) | 106% (inactive) and 103% (inactive)
O=C(O)C1CSCN1 (configuration not stated) | 107% (inactive) and 97.9% (inactive) | 99% (inactive) | 95.5% (inactive) and 104% (inactive) | 115% (inactive) and 113% (inactive) | 95.4% (inactive) | 108% (inactive) and 94.4% (inactive) | 133% (inactive) and -20.6% (active) | 117% (inactive) and 110% (inactive)
COc1cc(NCCCCCCCNC(C)C)c2nccc(C)c2c1 | 59.9% (inactive) | 85.7% (inactive) and 64.2% (inactive) | 93.9% (inactive) and 7.03% (active) | 98% (inactive) and 73% (inactive) | -1.6% (active) and -9.72% (active) | 73.3% (inactive) and 50.4% (inactive) | 67.2% (inactive) and 61.5% (inactive) | 92.6% (inactive) and 73.1% (inactive)
O=C1CCC(=O)N1CC1CC2CCC1C2 (configuration not stated) | 100% (inactive) and 79.2% (inactive) | 90.1% (inactive) | 93.3% (inactive) and 95.9% (inactive) | 104% (inactive) and 100% (inactive) | 99% (inactive) and 95.9% (inactive) | 106% (inactive) and 90.5% (inactive) | 106% (inactive) | 107% (inactive) and 100% (inactive)
OCCS | 92.8% (inactive) | 134% (inactive) | 105% (inactive) | 109% (inactive) | 94.1% (inactive) | 103% (inactive) | 93.9% (inactive) | 103% (inactive)
O=C(O)c1cccc(Br)c1 | 92.3% (inactive) and 83.4% (inactive) | 104% (inactive) | 114% (inactive) and 107% (inactive) | 112% (inactive) and 104% (inactive) | 98.7% (inactive) and 98.2% (inactive) | 99.7% (inactive) and 97.6% (inactive) | 122% (inactive) and 103% (inactive) | 101% (inactive) and 106% (inactive)
CC(=O)Oc1ccc(C(c2ccc(OC(C)=O)cc2)c2ccccn2)cc1 | -15.1% (active) and -18.5% (active) | -16.4% (active) | 110% (inactive) and 103% (inactive) | 104% (inactive) and 83.9% (inactive) | 20.6% (inactive) and 34.8% (inactive) | 88.6% (inactive) and 96% (inactive) | 70.5% (inactive) | 80% (inactive) and 85% (inactive)
Clc1ccc(/C=C/c2ccc3ccccc3n2)cc1 | 18.6% (inactive) and 65.6% (inactive) and 52.5% (inactive) | 58.7% (inactive) and 107% (inactive) and 94.8% (inactive) | -38.5% (active) and 85.2% (inactive) and 92.6% (inactive) | 22.8% (inactive) and 108% (inactive) and 97.1% (inactive) | 15.1% (inactive) and 65.5% (inactive) and 67.1% (inactive) | 18.5% (inactive) and 77% (inactive) and 63.4% (inactive) | 7.83% (active) and 104% (inactive) and 91.5% (inactive) | 16.3% (inactive) and 97% (inactive) and 94.7% (inactive)
N#Cc1c(N)nc2c(c(-c3ccc(Cl)cc3)nn2-c2ccccc2)c1C#N | 97.4% [100 µM] (inactive) | 94.2% [100 µM] (inactive) | 104% [100 µM] (inactive) | 107% [100 µM] (inactive) | 97.1% [100 µM] (inactive) | 94.7% [100 µM] (inactive) | 111% [100 µM] (inactive) | 103% [100 µM] (inactive)
C/C=C/C(=O)OCCCCCCCCCCCC | 90.8% (inactive) | 97% (inactive) | 115% (inactive) | 111% (inactive) | 102% (inactive) | 88.5% (inactive) | 130% (inactive) | 105% (inactive)
CN(C=O)c1ccccc1 | 86.7% (inactive) | 93.1% (inactive) | 102% (inactive) | 104% (inactive) | 87.4% (inactive) | 89% (inactive) | 101% (inactive) | 110% (inactive)
OC(CC(c1ccccc1)c1cccc2ccccc12)(c1ccccc1)c1ccccc1 (configuration not stated) | 64% (inactive) and 81.8% (inactive) | 88.4% (inactive) | 96.9% (inactive) and 88.9% (inactive) | 77% (inactive) and 80.9% (inactive) | 79.1% (inactive) and 79.3% (inactive) | 58.9% (inactive) and 46.3% (inactive) | 98.9% (inactive) and 88.1% (inactive) | 89.2% (inactive) and 90.9% (inactive)
CC(=O)c1cccc(OC(=O)c2ccccc2)c1 | 102% (inactive) | 120% (inactive) | 117% (inactive) | 106% (inactive) | 85.2% (inactive) | 90.1% (inactive) | 101% (inactive) | 110% (inactive)
COc1ccc([N+](=O)[O-])cc1OC | 103% (inactive) and 102% (inactive) | 110% (inactive) | 109% (inactive) and 107% (inactive) | 91.8% (inactive) and 110% (inactive) | 87.5% (inactive) and 96.7% (inactive) | 96.5% (inactive) and 102% (inactive) | 105% (inactive) | 109% (inactive) and 120% (inactive)
COc1cc(C2c3cc4c(cc3C(OC(=O)C[n+]3ccccc3)C3COC(=O)C23)OCO4)cc(OC)c1OC (configuration not stated) | 94.8% (inactive) | 19.8% (inactive) | -8.6% (active) | 21.3% (inactive) | 9.23% (active) | 5.09% (active) | 13.3% (inactive) | -8.66% (active)
O=C(OCc1ccccc1)c1ccccc1 | 96% (inactive) and 87.9% (inactive) | 109% (inactive) and 102% (inactive) | 105% (inactive) and 112% (inactive) | 110% (inactive) and 105% (inactive) | 107% (inactive) and 94.3% (inactive) | 108% (inactive) and 93.7% (inactive) | 102% (inactive) and 93.9% (inactive) | 104% (inactive) and 102% (inactive)
CC1OS(=O)OC1C (configuration not stated) | 93% (inactive) | 105% (inactive) and 104% (inactive) | 99.3% (inactive) and 101% (inactive) | 105% (inactive) and 98.3% (inactive) | 91.2% (inactive) and 93.9% (inactive) | 105% (inactive) and 102% (inactive) | 99.3% (inactive) and 118% (inactive) | 107% (inactive) and 97.5% (inactive)
Nc1nc(-c2ccccn2)cc(-c2cc(-c3ccccn3)nc(N)n2)n1 | 109% (inactive) | 117% (inactive) | 119% (inactive) | 133% (inactive) | 92.2% (inactive) | 111% (inactive) | 104% (inactive) | 107% (inactive)
Oc1ccc(O)c(-c2ccccc2)c1 | 47.1% (inactive) | 55.3% (inactive) | 81.8% (inactive) | 78.7% (inactive) | 39.5% (inactive) | 47.1% (inactive) | 65.6% (inactive) | 40.8% (inactive)
CC1=CC(=O)c2cccc(NC3=NCCO3)c21 | 90.3% (inactive) | 101% (inactive) | 98.4% (inactive) | 95.2% (inactive) | 98.6% (inactive) | 97.9% (inactive) | 104% (inactive) | 97.7% (inactive)
CCC(C)NC(=O)c1ccccc1C (configuration not stated) | 94.3% (inactive) | 99.4% (inactive) | 103% (inactive) | 92.4% (inactive) | 90.7% (inactive) | 98.3% (inactive) | 96.7% (inactive) | 101% (inactive)
